Data taken from the supplement of paper PMC13380429.

Tests used:
[1] = system: Vero E6 infected with SARS-CoV-2; test: morphology score (similarity to uninfected cells); higher = more like uninfected cells; details: 24 h
[2] = system: Vero E6 infected with SARS-CoV-2; test: SARS-CoV-2 infection rate relative to infected DMSO; higher = more infection, active = 60 or less; details: 24 h

Row | SMILES | morphology score [1] | SARS-CoV-2 infection rate [2]
1 | CN[C@@H]1[C@@H](O)[C@@H](O[C@@H]2[C@@H](O)[C@H](O[C@H]3OC(CN)=CC[C@H]3N)[C@@H](N)C[C@H]2N)OC[C@]1(C)O [Sisomicin (sulfate)] (10 µM) | 0.222 | 102% (inactive)
2 | CCC(=O)N1CCOc2c(cc(-c3ccc(OC)c(OC)c3)cc2OC[C@H]2CCCN(C)C2)C1 (0.833333 µM) | -0.0814 | 98.5% (inactive)
3 | N#Cc1ccccc1-c1cc(-c2ccccn2)cn(-c2ccccc2)c1=O [Perampanel] (10 µM) | 0.11 | 90.5% (inactive)
4 | COc1ccc2c(c1)c(CC(=O)N1CCOCC1)c(C)n2C(=O)c1ccc(Cl)cc1 (10 µM) | 0.131 | 112% (inactive)
5 | Cc1nnc2ccc(-c3cccc(C(F)(F)F)c3)nn12 (10 µM) | -0.183 | 104% (inactive)
6 | O=C(NCc1ccc(Oc2ccccc2)cc1)c1nc(-c2cc(Br)c(O)c(Br)c2)no1 (0.833333 µM) | 0.0493 | 100% (inactive)
7 | O=C(O)Cc1ccc(OCc2ccccc2)c(Cl)c1 [benzofenac] (10 µM) | -0.114 | 106% (inactive)
8 | COc1ccc2cc1Oc1cc3c(cc1OC)CC[N+](C)(C)[C@H]3Cc1ccc(cc1)Oc1c(OC)c(OC)cc3c1[C@@H](C2)[N+](C)(C)CC3 [metocurine] (10 µM) | 0.103 | 104% (inactive)
9 | Nc1ccn([C@@H]2O[C@@](CO)(CCl)[C@@H](O)[C@H]2F)c(=O)n1 (10 µM) | -0.0112 | 104% (inactive)
10 | Cn1cc(-c2ccc(F)c(C(F)(F)F)c2)nc1C1CCN(c2ncnc3[nH]ncc23)CC1 (10 µM) | 0.119 | 110% (inactive)
